Assay outcomes deposited in PubChem by several laboratories.
LANA-H2A inh = blockers of LANA interaction with H2A/H2B – biochemical, FP readout, HTS, primary screen | 0.6% of 320,000 active | cell-free LANA-H2A/H2B peptide, fluorescence polarization | AID 2629, 2010 | inhibition, % (test concentration not listed) | Protein LANA1 (Human herpesvirus 8 type P (isolate GK18)), Q9QR71; in the data active = inhibition mostly above about 10%, no sharp cut-off; inactive = mostly below about 6.7%
Fh CTSL1 inh = Fasciola hepatica cathepsin L1 inhibitors, primary screen, counter-screen for PFM18AAP inhibitor project, biochemical, QFRET, fluorogenic peptide substrate; 0.49% of 300,000 active; recombinant F. hepatica cathepsin L1, Z-Leu-Arg-MCA fluorescence; inhibition, % at 5.96 µM;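 active = inhibition above the mean of all tested compounds plus 3 SD, set per screening campaign, cut at about 17% in these data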
m5-HT2A agonist = mouse Htr2a agonists via beta-arrestin recruitment, primary screen, cell-based, luminescence. 5-hydroxytryptamine receptor 2A (Mus musculus), P35363. CHO-K1 mHTR2A beta-arrestin complementation; percent of 30 µM serotonin response. activation, % at 7.6 µM. 0.66% of 360,000 active. AID 624169, 2012;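 active = activation above a run cutoff, the mean activation of all tested compounds plus 3 SD, cut at about 14% in these data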
HDAC3 inh = HDAC3 deacetylase inhibitors, primary screen, biochemical, fluorescence, cell-free homogeneous. Histone deacetylase 3 (Homo sapiens), O15379. recombinant HDAC3, fluorogenic peptide/trypsin coupled. inhibition, % at 8.3 µM. 0.15% of 320,000 active. AID 2718, 2010; in the data active = inhibition above about 26%, passing the limit was not always enough; inconclusive = no clear call, values can overlap the other calls
MOR ag counter = OPRM1 agonists via beta-arrestin recruitment, confirmation, counter-screen for mouse HTR2A agonist project, cell-based, luminescence, single concentration; shares compounds with m5-HT2A agonist; U2OS OPRM1 beta-arrestin PathHunter; DMSO 0%, DAMGO 9.3 µM 100%; activation, % at 9.3 µM; 5.3% of 2,300 active;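 active = mean activation above the mean of DMSO-only wells plus 3 SD, cut at about 0.5% in these data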
Target sequence (P35372 whole entry, looked up): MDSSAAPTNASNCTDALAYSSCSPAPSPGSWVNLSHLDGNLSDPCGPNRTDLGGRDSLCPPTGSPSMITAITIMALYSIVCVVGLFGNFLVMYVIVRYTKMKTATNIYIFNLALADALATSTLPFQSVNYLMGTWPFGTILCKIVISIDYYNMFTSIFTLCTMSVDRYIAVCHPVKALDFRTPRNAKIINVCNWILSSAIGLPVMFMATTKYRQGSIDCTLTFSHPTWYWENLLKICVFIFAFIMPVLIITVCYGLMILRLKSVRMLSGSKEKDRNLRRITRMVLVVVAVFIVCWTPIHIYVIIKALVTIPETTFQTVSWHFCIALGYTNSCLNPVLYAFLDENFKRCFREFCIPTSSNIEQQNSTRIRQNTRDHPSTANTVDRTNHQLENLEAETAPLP
HTR2A ag conf = mouse HTR2A agonists, beta-arrestin recruitment, confirmation, cell-based, luminescence, CHO-K1 PathHunter, triplicate; DMSO 0%, 30 µM serotonin 100%; 19% of 2,300 active; activation, % at 7.6 µM; shares compounds with m5-HT2A agonist; AID 624381, 2012;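 active = mean activation across triplicates above the hit threshold derived in the original primary screen, cut at about 15% in these data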
Of the large screens only hits and unclear results are named; the others gave an inactive call (follow-up assays come after a bar, where shown). Most compounds without a hit are left out; they make up all but 1.7% or so of the library.

O=C(O)CCC(=O)N1CCc2cc(S(=O)(=O)N3CCN(c4ccc(F)cc4)CC3)ccc21	m5-HT2A agonist 15 | MOR ag counter inactive | HTR2A ag conf inactive
Cc1ccc2c(c1)c1c3n2CCN(C(=O)CN2CCN(C)CC2)C3CCC1 (configuration not stated)	none
O=C(Nc1ccc(Cl)cc1)Nc1nc(-c2ccccc2O)cs1	m5-HT2A agonist 14 | MOR ag counter inactive | HTR2A ag conf inactive
Oc1cc2c(cc1CN1CCN(c3ncccn3)CC1)OCO2	m5-HT2A agonist 17 | MOR ag counter inactive | HTR2A ag conf 123
CCN(CC)CCn1c(NC(=O)c2ccccc2O)nc2ccccc21	none
COc1ccc(CN=C2NN=C(c3ccc(Cl)cc3)CS2)cc1	none
CCOC(=O)C1=C(CC)Nc2ccccc2N/C1=N\S(=O)(=O)c1cccc(C(C)=O)c1	m5-HT2A agonist 20 (no result: Fh CTSL1 inh) | MOR ag counter inactive | HTR2A ag conf inactive
O=C(CCCc1nc(-c2ccc(Cl)cc2)no1)NC1CCCC1	none
CCn1ccnc1CN(C)C(=O)C1CCC(=O)N(Cc2cccc(C(F)(F)F)c2)C1 (configuration not stated)	m5-HT2A agonist 15 | MOR ag counter inactive | HTR2A ag conf inactive
O=C(C[C@@H]1C/C=C\C[C@H](Cc2ccc(F)cc2)C(=O)OC[C@@H]2CCCN2C1=O)N[C@H](CO)Cc1ccccc1	none (no result: Fh CTSL1 inh)
CC(=O)NCCNC(=O)C1(C)Cc2c(-c3ccc(C(N)=O)cc3)ccnc2O1 (configuration not stated)	m5-HT2A agonist 24 (no result: LANA-H2A inh, Fh CTSL1 inh, HDAC3 inh) | MOR ag counter inactive | HTR2A ag conf inactive
COc1ccc(N2C(=O)CSC2c2ccccc2)cc1 (configuration not stated)	none
CC(=O)c1c(C)[nH]c(C(=O)Nc2ccccn2)c1C	m5-HT2A agonist 15 | MOR ag counter inactive | HTR2A ag conf inactive
O=S(=O)(NOCc1ccc(Cl)cc1)c1ccc(Cl)cc1	m5-HT2A agonist 15 | MOR ag counter inactive | HTR2A ag conf inactive
COc1ccc(CC(=O)NCC(=O)N/N=C/c2ccc(C)o2)cc1	HDAC3 inh inconclusive
Cc1nn(Cc2ccccc2Cl)c(C)c1C(=O)NCC(c1cccs1)N1CCOCC1 (configuration not stated)	none
CC1(C(=O)NS(=O)(=O)c2ccc(Cl)cc2)CCN1C(=O)C1(c2ccc(Cl)cc2)CC1 (configuration not stated)	m5-HT2A agonist 15 (no result: LANA-H2A inh, Fh CTSL1 inh, HDAC3 inh) | MOR ag counter inactive | HTR2A ag conf inactive
CC(=O)c1sc(NC(=O)CN2C(=O)C3CCCCC3C2=O)nc1-c1ccccc1 (configuration not stated)	none (no result: Fh CTSL1 inh)
Cc1ccc(-c2ccc(CN3C(C)C(=O)N(Cc4cn(Cc5ccco5)nn4)CCS3(=O)=O)cc2)cc1 (configuration not stated)	m5-HT2A agonist 18 (no result: LANA-H2A inh, Fh CTSL1 inh, HDAC3 inh) | MOR ag counter inactive | HTR2A ag conf inactive
Cc1nnc(SCC(=O)c2ccc([N+](=O)[O-])cc2)s1	m5-HT2A agonist 15 | MOR ag counter 0.5 | HTR2A ag conf inactive
Oc1ccccc1N=N/C(=N/Nc1ccccc1O)c1ccccc1	none
Cc1c(NC(=O)C2CC(c3ccc(F)cc3)=NO2)c(=O)n(-c2ccccc2)n1C (configuration not stated)	m5-HT2A agonist 15 | MOR ag counter inactive | HTR2A ag conf inactive
CCN(CC(=O)Nc1ccc(OC)cc1)C(=O)C1CC(=O)N(Cc2ccccc2)C1 (configuration not stated)	m5-HT2A agonist 16 (no result: LANA-H2A inh, Fh CTSL1 inh, HDAC3 inh) | MOR ag counter inactive | HTR2A ag conf inactive
COc1coc(/C=C/C(=O)O)cc1=O	m5-HT2A agonist 22 | MOR ag counter inactive | HTR2A ag conf inactive
C[C@H]1CN([C@@H](C)CO)S(=O)(=O)c2ccc(-c3ccccc3)cc2O[C@H]1CN(C)C(=O)C1CCC1	none (no result: LANA-H2A inh, Fh CTSL1 inh, HDAC3 inh)
CCCCCCCCN1C(=O)[C@H](CC(=O)NCCC(C)C)C[C@@]2(C(=O)OCC)CCC=C12	none (no result: LANA-H2A inh, Fh CTSL1 inh, HDAC3 inh)
COc1ccc(/C(C)=N/NC(=O)CNC(=O)c2ccncc2)c(OC)c1	none
CC1(C)N=C(N)N=C(N)N1c1cc(Cl)ccc1Cl	m5-HT2A agonist 23 (no result: LANA-H2A inh, Fh CTSL1 inh, HDAC3 inh) | MOR ag counter inactive | HTR2A ag conf inactive
COc1ccccc1C1/C(=C(/O)c2ccccc2)C(=O)C(=O)N1CCO (configuration not stated)	none
CSCCC(NC(=O)c1ccco1)C(=O)OCC(=O)N1c2ccccc2NC(=O)C1(C)C (configuration not stated)	none (no result: Fh CTSL1 inh)
CCc1ccc(CCC(=O)Nc2ccc(Br)cc2)o1	none
Cc1ccc(C(=O)OCC(=O)NC(C)c2ccccc2)s1 (configuration not stated)	none (no result: Fh CTSL1 inh)
CN1C2CCC1CC(NC(=O)CSCc1ccc(Cl)cc1Cl)C2 (configuration not stated)	none
Cc1ccc(S(=O)(=O)N2C[C@H]3[C@H]4C(=O)N(c5ccccc5)C(=O)[C@H]4CC(=O)[C@H]3[C@@H]2c2ccccc2F)cc1	none (no result: LANA-H2A inh, Fh CTSL1 inh, HDAC3 inh)
CC(C)OC(=O)CNc1n[nH]c(=S)[nH]c1=O	none (no result: LANA-H2A inh, Fh CTSL1 inh, HDAC3 inh)
COc1cccc(CCc2nnc(CCC(=O)NC(C)Cc3cccs3)o2)c1 (configuration not stated)	none
Cc1nc2ccccc2c(=O)n1-c1ccc(NS(=O)(=O)c2ccccc2)cc1	m5-HT2A agonist 15 | MOR ag counter inactive | HTR2A ag conf inactive
CC(C)=CC(=O)N1CC[C@@H](N2CCN(c3ccccc3F)CC2)[C@H](O)C1	m5-HT2A agonist 17 | MOR ag counter inactive | HTR2A ag conf 43
Nc1ccc(N2CCN(c3ccc(Cl)c(Cl)c3)CC2)cc1	m5-HT2A agonist 35 | MOR ag counter inactive | HTR2A ag conf inactive
COc1ccc(F)cc1C(=O)C1CCCN(Cc2ccc3c(c2)OCCO3)C1 (configuration not stated)	m5-HT2A agonist 26 | MOR ag counter 2.8 | HTR2A ag conf 28
Cn1cc([N+](=O)[O-])c(C(=O)N/N=C/c2ccc([N+](=O)[O-])cc2)n1	m5-HT2A agonist 20 | MOR ag counter inactive | HTR2A ag conf 37
COc1ccc(-c2ccc(CN3C(C(C)C)C(=O)N(Cc4cn(Cc5ccco5)nn4)CCS3(=O)=O)cc2)cc1 (configuration not stated)	m5-HT2A agonist 18 (no result: LANA-H2A inh, Fh CTSL1 inh, HDAC3 inh) | MOR ag counter inactive | HTR2A ag conf inactive
CSCCC(NC(=O)c1ccc(Cl)cc1Cl)C(=O)N(C)Cc1nc2ccccc2c(=O)[nH]1 (configuration not stated)	none (no result: LANA-H2A inh, Fh CTSL1 inh, HDAC3 inh)
COc1cc(/C=C2\SC(=O)N(CCNC(=O)c3c(C)noc3C)C2=O)cc(OC)c1OC	m5-HT2A agonist 21 (no result: Fh CTSL1 inh) | MOR ag counter inactive | HTR2A ag conf inactive
O=C1CC(N2CCN(c3ccc(Cl)c(Cl)c3)CC2)C(=O)N1 (configuration not stated)	m5-HT2A agonist 19 | MOR ag counter 1.6 | HTR2A ag conf 18
CC(=O)NS(=O)(=O)c1ccc(NC(=O)c2cccc3ccccc23)cc1	none
